Screening results from PubChem BioAssay.
Compounds with a hit are over-represented: about 8.1% of the library has one in this group of screens.
KB-3-1 cytotox: kills parental KB-3-1 adenocarcinoma cells; 400,000 compounds, 1.4% hits; KB-3-1 viability, CellTiter-Glo ATP luminescence, 72 h; AID 1347075; Potency, µM (series often up to 46.1 µM), hits mostly cytotoxic; further: on the % scale 0 is the no-effect control and ±100 the full control effect; nearly all actives have a fitted effect of over 60% in size
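Multi-concentration cytotoxicity screen in KB-3-1 cells grown in DMEM lacking phenol red with 10% FBS. After 72 h at 37 °C with compound, ATP-dependent luminescence was recorded.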
KB-V1 cytotox: kills drug-selected multidrug resistant KB-V1 cells | 400,000 compounds, 3.4% hits | KB-V1 MDR cells viability, CellTiter-Glo, 72 h | AID 1347076 | Potency, µM (series often up to 46.1 µM), most hits filed as cytotoxic; further: on the % scale 0 is the no-effect control and ±100 the full control effect; nearly all actives have a fitted effect of over 60% in size
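KB-V1, DMEM (no phenol red) + 10% FBS; cpd pin-transferred, titration series; 72 h, 37 degrees C; CellTiter-Glo, luminescence. Data normalized, curve-fit.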
SW480 rerep: induces DNA re-replication in SW480 colon adenocarcinoma cells; Potency, µM (top dose mostly 46.1 µM), inactives show at the top dose re-replication activation, actives largely listed as activators; 340,000 compounds, 1.8% hits; AID 624297; SW480 DNA re-replication, Hoechst DNA content imaging, 48 h; further: % of control where 0% means no effect; nearly all actives have a fitted effect of over 55% in size
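DNA re-replication was detected as more nuclei of elevated Hoechst intensity after 48 hr exposure to compound (23 nL pinned per well of 250 cells).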
MCF10A rereplic: induces DNA re-replication in MCF 10a normal breast cells; MCF 10A DNA re-replication, Hoechst nuclear intensity, 48 h; Potency, µM (highest dose often 46.1 µM), inactives show at the highest dose activity, positive = re-replication, most hits filed as activators; 350,000 compounds, 2.9% hits; AID 624296; further: % of control where 0% means no effect; nearly all actives have a fitted effect of over 50% in size
ELG1 DNA repair: blocks ELG1-dependent DNA repair in HEK293T cells | 330,000 compounds, 2.3% hits | HEK293T ELG1-luciferase reporter, luminescence, 16 h; DNA damage induced by 5-fluorouridine | AID 504467 | Potency, µM (highest dose often 46.1 µM), without a hit: top-dose activity change, negative = inhibition, hits mostly inhibitors; further: on the % scale 0 is the no-effect control and ±100 the full control effect; nearly all actives have a fitted effect of over 55% in size
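In this reporter screen, reduction of luminescence relative to DMSO vehicle indicated activity. Compounds and 5-fluorouridine were added together to 2,000 cells per well, incubated for 16 hr at 37 °C, then developed with ONE-Glo.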
* = called active by the depositor; i = inactive; u = inconclusive; x = no result given; ! = a repeat was not active; [ ] = remark or other dose. The call rests on the fitted dose curve; in most records, active means well fitted curve in the direction sought with a large enough effect; inconclusive means small, poorly fitted or top-dose-only effect, or another doubt; inactive means no such curve, though single readings can be large; an effect the other way counts as inactive or inconclusive. Potency means the concentration at half of the fitted maximal effect.

SMILES | KB-3-1 cytotox | KB-V1 cytotox | SW480 rerep | MCF10A rereplic | ELG1 DNA repair
CCOC(=O)c1cnc2c(OC)cccc2c1Nc1ccc2c(c1)OCCO2 | u | 13µM* | u | u | u
CCn1c(-c2cc(-c3cc(OC)ccc3OC)nc3ccccc23)n[nH]c1=S | i | i | 1% | 4% | 6.5µM*
COc1ccnc(CSC(N)=Nc2ccc(F)cc2)c1 | u | u | u | 12% | u
CC(Sc1nnc2ccccn12)C(=O)Nc1ncc(Cl)cc1Cl (stereo not drawn) | i | i | -8% | 4% | u
COc1ccccc1NC(=O)CSc1nc2ccccc2n1C(C)=O | i | 16µM* | 0% | 17% | -21%
Cc1ccc(C(=O)O)cc1NC(=S)NC(=O)c1ccc([N+](=O)[O-])cc1Cl | i | i | 4% | -2% | 1%
N#Cc1c(N)nc(Sc2ccc(Cl)cc2)c(C#N)c1-c1ccccc1Cl | 4.6µM* | 23µM* | u | u | u
O=C(Nc1ccc(Cl)cc1)Nc1nc(-c2ccccc2)cs1 | i | i | -8% | 0.58µM* | -5%
COc1cccc(CC(=O)Nc2c(C(=O)N3CCN(c4ccccc4F)CC3)oc3ccccc23)c1 | 16µM* | u | x | x | x
CCOc1ccc(C(=O)NC(C(=O)NCC2CCCO2)C(C)C)cc1 (stereo not drawn) | i | i | -6% | 3% | 23µM*
O=C1C(=O)c2ccccc2C(O)=C1CC=C(Cl)Cl | 15µM* | 3.7µM* | 3% | -1% | x
CCOC(=O)C1CCN(S(=O)(=O)c2cccc(-c3cn4cccnc4n3)c2)CC1 | i | i | -6% | -10% | 13µM*
CCc1noc(C)c1C(=O)N1CCN(S(=O)(=O)c2c(C)c(C)cc(C)c2C)CC1 | i | 10µM* | 5% | 6% | -15%
COc1ccccc1C(=O)Nc1nnc(SCC(=O)NCc2ccco2)s1 | i | i | 21µM* | 0% | u
O=C(Nc1cccnc1Cl)c1cc([N+](=O)[O-])ccc1Cl | i | i | u | u | u
COc1cccc(-c2nn(C)c3sc(C(=O)N4CCN(c5ccccn5)CC4)cc23)c1 | i | i | u | u | u
COCCN(C(=O)c1snc(C(N)=O)c1N)C(C(=O)NC1CCCCC1)c1ccc(F)cc1 (stereo not drawn) | i | i | u | 16µM* | -2%
Cc1ccc(OCCC(=O)OCC(=O)NCCNC(=O)COC(=O)CCOc2ccc(C)cc2)cc1 | i | i | x | x | x
Cc1ccc(CNC(=O)CCCc2nc3ccccc3s2)cc1 | i | i | -3% | -5% | 7%
O=C(/C=C/c1cccs1)N1CCN(Cc2ccc3c(c2)OCO3)CC1 | i | 18µM* | -1% | 11% | 4%
Cc1cc(Cl)ccc1NC(=S)NCCC(c1ccccc1)c1ccccc1 | u | u | 0%[9.22 µM] | 13µM* | u
CC(O)/C=C/c1ccc2ccccc2n1 (stereo not drawn) | u | u | u | 18µM* | 14%
Cc1ccc(S(=O)(=O)NCCC(=O)Nc2ccc(Cl)c(Cl)c2)cc1 | u | 15µM* | -3% | u | -29%
CCOC(=O)Cn1c(=O)oc2cc(S(=O)(=O)Nc3ccc(F)cc3)ccc21 | i | i | -6% | 24% | -6%
CC(=O)C1=NOC2C(=O)N(c3ccccc3)C(=O)C12 (stereo not drawn) | i | i | -7% | -10% | 13%
SMILES | KB-3-1 cytotox | KB-V1 cytotox | SW480 rerep | MCF10A rereplic | ELG1 DNA repair
O=C(Nc1cccc2oc(=O)ccc12)c1ccc([N+](=O)[O-])cc1[N+](=O)[O-] | u | u | 16µM* | -1% | -22%
Fc1ccc(C(c2nnnn2C2CCCCC2)N2CCCC2)cc1 (stereo not drawn) | i | u | -7% | 2% | 12%
COc1ccc2sc(N(CCCN(C)C)C(=O)c3ccc(S(=O)(=O)N4CCc5ccccc5C4)cc3)nc2c1 | u | 23µM* | 30% | u | u
CCCCN(C)S(=O)(=O)c1ccc(C(=O)Nc2nnc(-c3ccco3)o2)cc1 | u | u | 13µM* | u | u
Cc1cc(-c2ccc(C)c(S(=O)(=O)N3CCN(c4ccc(F)cc4)CC3)c2)on1 | u | i | u | 18% | -12%
CCOC(=O)Nc1ccc2c(COC(=O)C(NS(=O)(=O)c3ccc(Cl)cc3)C(C)O)cc(=O)oc2c1 (stereo not drawn) | i | i | 1% | 1% | 21µM*
O=C(Nc1ccc([N+](=O)[O-])cc1)Nc1nc(-c2ccc(Cl)s2)cs1 | 2.9µM* | u | -45% | 2.9µM* | 10µM*
CC(=O)Nc1ccc(OCC(=O)NCCc2ccccc2)cc1 | i | i | 6% | 16% | u
CN(C)c1ccc(/C=C(/C#N)C(=O)NCc2ccccc2)o1 | i | i | 2% | -1% | u
CCOc1ccc(CCNC(=O)c2cccc(-n3cnnn3)c2)cc1OCC | i | 18µM* | -2% | 2% | -20%
CCN(CC)C(=O)c1ccc(-c2nnc(Nc3cccc(O)c3)c3ccccc23)cc1 | i | i | 3% | 6% | u
O=C(CCNC(=O)c1ccc(Br)cc1)NC1CCCCCC1 | i | 16µM* | -1% | 8% | 1%
Cc1ccc(Oc2ccc(OCC(=O)NC(C)C(=O)O)cc2)cc1 (stereo not drawn) | i | i | -5% | 5% | 0%
Cc1ccc(NC(=S)Nc2ccc(OC(F)F)c(Cl)c2)cc1Cl | 21µM* | 21µM* | 1% | u | -5%
COc1cc(C(=O)NCCC(=O)N2CCCCC2)cc(OC)c1OC | i | i | -2% | 3% | 10%
CCn1c(=O)c(C(=O)Nc2ccccc2C)c(O)c2ccccc21 | i | i | -9% | 16% | 15%
CC(=O)c1cccc(NC(=S)NCCc2ccc(Cl)cc2)c1 | u | 18µM* | 0% | 14% | u
Cc1ccc(NC(=O)c2ccncc2)cc1[N+](=O)[O-] | i | i | -67% | -1% | -3%
O=C1CCCc2cc3c(cc21)CC1(C3)Cc2cc3c(cc2C1)C(=O)CCC3 | 6.5µM* | i | 5.8µM* | 3.3µM* | 13µM*
Cc1ccc2ccccc2[n+]1[O-] | i | i | x | x | x
O=C(CN1CCN(c2cccc(C(F)(F)F)c2)CC1)N(C1CC1)C1CCS(=O)(=O)C1 (stereo not drawn) | i | i | 28% | -1% | -9%
COc1ccccc1NC(=O)Cn1nc(-c2ccc3c(c2)OCCO3)ccc1=O | i | i | 4% | 0.92µM* | -16%
O=C(CN1CCOCC1)NNC(=S)Nc1ccccc1 | i | i | 6% | -7% | -9%
COc1ccccc1[C@H]1C(c2ccc(F)cc2)=NN(c2ccccc2)[C@@H]1CO | i | i | 3.7µM* | u | -6%
COc1ccc(C2=NOC(C(=O)NCc3ccc(F)cc3)C2)cc1 (stereo not drawn) | 7.3µM* | 15µM* | 4% | u | 14%
